Test results as given in the supplement of paper PMC11417369.
In all, about 25,000 sequences were measured (“ln(normalized median fluorescence intensity)”: median about 7.1, highest 2% from about 10 on). Shown is part of a subset that was picked to be rich in the highest values.

The sequences below were run on PfSIP2 AP2 domain 1 (GST-tagged) (assay: gcPBM binding intensity (ln(normalized median fluorescence intensity)); higher = stronger DNA binding).
Procedure, shortened: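 GST-tagged P. falciparum DNA-binding domains, expressed in E. coli (about 25 μg on average), were applied for 1 h to an Agilent 4 × 180k array of primer-extended double-stranded 36-bp intergenic genomic probes plus negative controls. The binding buffer was 1× PBS with 1% milk, 0.2 mg/ml BSA, 0.5% salmon testes DNA and 0.03% Triton X-100. Bound protein was detected with Alexa488 anti-GST antibody and scanned at 488 nm. Binding intensity is the highest Masliner-normalised natural-log median intensity across replicate spots of either probe orientation.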

Point of comparison: “TATAAAAATGTGCACACACACACATATTTATATTTA [CACACA_site6826]”, “gcPBM binding intensity (ln)” value 8.97. Against it:
- TTTTTGTATCCTTTTAATATTAAATAAAAGGAATGT [CACACA_negctrl_site1468] — lower, 7.02
- TTGTATCCTTAATGCATGCACCAAATAACAAAAGTA — higher, 10.6
- ACAAAGTAAAATAATGCATGTAGGTATACATAATTA [TGCATGCA_site607] — lower, 6.64
- TTAAAAAAGTAATTAACACACAATAATGTAATGCAT [CACACA_site4176] — lower, 6.72
- CTGTATAAAACCAATGCATGTAAATATATTAATATA [TGCATGCA_site511] — lower, 7.06
- TATTTGTTTGAATTTTTTTTTTTTTTTTTTTATGTG [CACACA_negctrl_site966] — lower, 6.78
- CCTATATAATATATTTGTACTTAATAATTAAAGTGT [XGTACX_site5151] — lower, 7.16
- ATTATTTGTAATATAACACACACAAAAAAAGACTCG [CACACA_site8487] — lower, 7.1
- AAAATGTATATTGGCGCATGTAAACAAATACTATAC [TGCATGCA_site385] — lower, 7.13
- AAATATTACATTTGTTAAATAATATGTTATACATAA [XGTACX_negctrl_site484] — lower, 6.96
- CAGTTGTTAATTTGTGTGCACCAAATATTATACATA — higher, 11.2
- GTCAAATTTTTGTGCACACATATATAGTTATTATTA [CACACA_site2241] — higher, 10
- ACCTACACAAGCATTAAACACACAAAAGGGATACTT [CACACA_site8273] — lower, 7.18
- AAAACATTGTTGAACTGTTTTATTTATAAATATAAG [XGTACX_negctrl_site393] — lower, 7.02
- AAAATGAACAGACACACACACATATTTATATTTATA [CACACA_site7182] — lower, 6.96
- TCCTTATATTTGCACACACACACAAGAAAATGAAAA [CACACA_site6613] — lower, 8.3
- TTAAAATGAAGAAGTGCACACATATATATATTTATA [CACACA_site8063] — higher, 10.4
- CATAAAAATGAACATACACACATATATTTATTTATA [CACACA_site7222] — lower, 6.85
- AAAATGAAGAAGTGCACACATATATATATTTATATA [CACACA_site507] — higher, 10.7
- CATGCCGTTAAATTATGTACTTATTATTTTAATATG [XGTACX_site4209] — lower, 7.03
- TATCATGTTTTTATGGTGCATGAAATCACACATTGA — higher, 9.32
- TAAAAAAAATCATTCACACATATATGAAAAAAAAAA [CACACA_site5546] — lower, 6.72
- TTATGGTGCATGAAATCACACATTGATATATATGCT [CACACA_site5352] — higher, 11.3
- ACAAAAAAATAAGGTGCACACAAAAAAAAAAAAAAA [CACACA_site8171] — higher, 12
- TAAATATAAAAATGCACACACACAAAAAAAAAAAAA [CACACA_site895] — lower, 7.44
- ATATATATATATATTGTGCACAAAAAAAAATAAGCA — higher, 9.29
- AATATAAAAATGCACACACACAAAAAAAAAAAAAAA [CACACA_site6546] — lower, 7.37
- AAAAATAAAAGGTGTGCACACAAAAATATATATATA [CACACA_site8507] — lower, 8.89
- AAAAAAATAAGGTGCACACAAAAAAAAAAAAAAAAA [CACACA_site812] — higher, 12.4
- GTCCTTCATCATATTTAACACACAGAGAAAAAGCGG [CACACA_site7979] — lower, 7.68
- AAAATAAAAAAAATAAATAAAAAAAATAATAATAAA [CACACA_negctrl_site563] — lower, 6.55
- TATAACTTTTTTATTACACACCTATGCAATATTATA [CACACA_site6570] — lower, 7
- TATATAATATAATTGACATGCAACCATTTTCGTGAA [TGCATGCA_site458] — lower, 6.84
- ATATGTTATATAAATATATATATATATATATATATA [TGCATGCA_negctrl_site594] — higher, 9.55
- GAAAAATTTTTATATGTGCACATGTTATATATAATT [GTGCAC_site9742] — lower, 8.64
- ATATTTATTTGTTAGTGTACATACATATATATATAT [XGTACX_site1347] — higher, 9.24
- AAATATATGTTATATGTGCACTTTTTTTTTTTTTTT [GTGCAC_site9667] — higher, 10.4
- TTTTTTTTTTTTTTGTGTACATATAATGCACATTAT [XGTACX_site6505] — lower, 8.07
- TATTTTTTTTGTTAGGTGCATTTACATTTATTTTTA — higher, 9.93
- TTTTTGTTATTATGTGTGCACATATATATATATATA — higher, 9.79
- TTTTTGTTATTTTTAGTGCACATTTAAGGGTGTATT — higher, 10.4
- ATATATATTATGTGTGTGCACTTTTGTTATTATTAT — higher, 10.4
- TTTTTTTTTGTTATGTTGCACTTTGCCATATTATTA [GTGCAC_site9844] — lower, 7.93
- CATACATATACTTTGTGTACATATATATATTATATA [XGTACX_site97] — lower, 7.51
- ACTTTTTTTTTGTGTGTGCACTCGATTATATACATA [GTGCAC_site9846] — higher, 10.3
